# Measurements: PubChem BioAssay
# Results filed as inconclusive are left out. Calls of active or inactive are those of the source.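 The calls were made as follows, unless noted: active = inhibition over a set limit, the all-compound mean plus 3 SD, in both replicate runs; inconclusive = over that limit in just one replicate run; inactive = at or under that limit in both runs.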
# How the values were obtained:
# [1] = reducers of endogenous Her2 protein level, primary screen, SKBR3 breast tumor cells, AlphaScreen, ATP viability (AID 461;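 active = Her2 level under about 52% in both replicate screens, with viability over 70% of control, limit read from the data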;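 as to Her2 level: lower value means less Her2 protein in the cells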;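 as to viability: percent of carrier control wells set as 100% viability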); conditions: 18-24 h, measured here: SKBR3 viability, ATP luminescence, at 10 µM
# [2] = target: Receptor tyrosine-protein kinase erbB-2 (Homo sapiens) (UniProt P04626); assay: as above; conditions: 18-24 h, at 10 µM, stronger effect = lower value
# Sequence of Receptor tyrosine-protein kinase erbB-2 (Homo sapiens) (P04626 whole entry, looked up): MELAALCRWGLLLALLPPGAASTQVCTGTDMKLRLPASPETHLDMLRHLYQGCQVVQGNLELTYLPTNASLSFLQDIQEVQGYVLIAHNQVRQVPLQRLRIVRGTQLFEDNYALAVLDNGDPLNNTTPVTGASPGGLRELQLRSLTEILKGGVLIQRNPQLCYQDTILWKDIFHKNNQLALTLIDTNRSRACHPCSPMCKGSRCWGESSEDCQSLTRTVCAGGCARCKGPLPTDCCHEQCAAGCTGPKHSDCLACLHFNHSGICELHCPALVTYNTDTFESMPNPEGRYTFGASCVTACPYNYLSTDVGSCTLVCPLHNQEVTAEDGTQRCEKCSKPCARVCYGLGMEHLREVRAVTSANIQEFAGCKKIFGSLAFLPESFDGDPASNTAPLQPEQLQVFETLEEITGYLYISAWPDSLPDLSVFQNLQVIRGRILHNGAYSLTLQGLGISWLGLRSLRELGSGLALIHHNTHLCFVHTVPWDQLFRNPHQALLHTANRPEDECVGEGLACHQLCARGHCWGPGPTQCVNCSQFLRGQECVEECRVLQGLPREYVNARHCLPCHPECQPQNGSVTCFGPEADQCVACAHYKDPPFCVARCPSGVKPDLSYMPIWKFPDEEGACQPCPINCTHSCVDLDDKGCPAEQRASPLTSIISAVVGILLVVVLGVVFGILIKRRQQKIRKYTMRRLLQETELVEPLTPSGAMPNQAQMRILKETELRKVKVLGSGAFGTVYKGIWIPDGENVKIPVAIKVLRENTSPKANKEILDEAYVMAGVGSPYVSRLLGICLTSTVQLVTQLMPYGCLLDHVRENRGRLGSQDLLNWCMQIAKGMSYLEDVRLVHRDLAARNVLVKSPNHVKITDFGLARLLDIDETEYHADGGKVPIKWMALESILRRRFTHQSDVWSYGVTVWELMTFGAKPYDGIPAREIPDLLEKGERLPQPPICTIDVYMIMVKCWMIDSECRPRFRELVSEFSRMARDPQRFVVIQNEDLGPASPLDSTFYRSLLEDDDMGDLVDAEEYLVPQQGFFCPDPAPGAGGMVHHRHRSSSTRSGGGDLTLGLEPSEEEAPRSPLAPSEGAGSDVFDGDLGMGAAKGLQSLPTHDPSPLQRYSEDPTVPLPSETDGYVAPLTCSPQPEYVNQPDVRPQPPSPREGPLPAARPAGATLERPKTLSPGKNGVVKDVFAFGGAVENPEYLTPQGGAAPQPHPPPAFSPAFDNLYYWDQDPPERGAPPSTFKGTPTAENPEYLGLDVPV
# [3] = SK-BR-3 cell growth inhibitors, pilot screen, 24 h, human (AID 572;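 active = viability at or below 10% of carrier control in both of two separate runs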;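 also: compound exposure lasted between 18 and 24 h rather than exactly 24 h; 100% = carrier-treated control wells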); conditions: SK-BR-3 viability, CellTiter-Glo luminescence, at 10 µM, stronger effect = lower value
# [4] = HUVEC growth inhibition – cell-based, human, primary screen (AID 575;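 active = viability at or below 30% in both replicate assays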;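 also: 100% = median of untreated cell wells with 0.1% DMSO on each plate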); conditions: HUVEC proliferation, CellTiter-Glo luminescence, 72 h; at 10 µM; stronger effect = lower value
# [5] = growth inhibitors of H69AR lung tumor, primary screen, human, duplicate replicates (AID 580;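 active = viability at or under a set limit in both replicates, limit being median viability minus 3 SD, cut at about 48% in these data, passing the limit was not always enough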;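 also: 100% = mean luminescence of untreated wells and 0% = no signal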); conditions: H69AR lung tumor cells viability, ATP luminescence, 72 h; at 10 µM; stronger effect = lower value
# [6] = reversal of MRP1-mediated doxorubicin resistance, pilot screen, H69AR cells, doxorubicin co-treatment (AID 601;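 active = viability loss from added drug above about 55%, and viability with drug at most 40%, in both replicates, limit read from the data, passing the limit was not always enough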); conditions: CellTiter-Glo, 72 h, at 10 µM; for differential viability (reversal): stronger effect = higher value
# [7] = 384-well plate pilot, post-Golgi transport modulator project, inhibition of yeast transport mutant growth (AID 636; in the data active = inhibition above about 31%); conditions: absorbance 615 nm, about 18 h, stronger effect = higher value
# [8] = growth suppression of yeast trafficking mutant, preliminary HTS, modulators of trafficking downstream of Golgi apparatus project, 1536-format plate, OD 615 nm (AID 637; in the data active = inhibition above about 30%); conditions: yeast transport mutant growth, absorbance 615 nm, 18 h; stronger effect = higher value
# [9] = OD615 S. cerevisiae growth inhibition, permissive medium, pilot counter-assay, permissive growth control for S. cerevisiae lifespan shortening project (AID 705;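 active = growth inhibition above 25% in both replicates, a cutoff set 3 SD above the mean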); conditions: OD615, 24 h, at 10 µM, stronger effect = higher value
# [10] = Restrictive medium S. cerevisiae growth inhibition, OD615, pilot screen of yeast lifespan reduction project, restrictive growth control (AID 706;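 active = growth inhibition above a set limit, 3 SD over mean compound inhibition, in both replicates, cut at about 43% in these data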;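 also: modified DeaD lifespan yeast strain shifted to restrictive glucose medium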); conditions: OD615, 48 h, at 10 µM, stronger effect = higher value
# [11] = viability gain of MRP-1-high H69AR cells under doxorubicin, pilot screen, MRP-1 activator project, CellTiter-Glo, duplicate (AID 807;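 active = viability increase at or above a cutoff of the median across tested compounds plus 3 SD, cut at about 8.5% in these data, passing the limit was not always enough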;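 also: compound pretreatment 18-22 h then 72 h combined with doxorubicin; 0% = doxorubicin alone and 100% = vehicle without doxorubicin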); conditions: H69AR viability with doxorubicin, CellTiter-Glo luminescence; at 10 µM; stronger effect = higher value
# [12] = growth suppression of beta-catenin knockout HCT116, pilot screen, human colon tumor cells (AID 823;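 active = cell viability at or below a set limit in both duplicate runs, the limit being the all-compound median minus 4 SD, cut at about 23% in these data, passing the limit was not always enough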;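 also: 0% = wells killed by 20 µM Hyamine and 100% = untreated DMSO cell wells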); conditions: CellTiter-Glo, 60 h, at 10 µM, stronger effect = lower value
# [13] = growth suppression of PTEN-deleted HCT116, pilot screen, cell-based, HCT116 clonal line, CellTiter-Glo (AID 824;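 active = viability at or below 27.92% in each of two runs, the all-compound median minus 4 SD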;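 also: 0% = 20 µM Hyamine control and 100% = vehicle cell control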); conditions: 60 h, at 10 µM, stronger effect = lower value
# [14] = inhibitors of the yeast RAM network, pilot screen, dse1pr::URA3 reporter, 5-FOA selection (AID 869);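 also: 0% = DMSO wells with no growth and 100% = 10 µM 1-NA-PP1 with full growth; RAM network block rescues cells from 5-FOA so hits raise OD615 growth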; conditions: S. cerevisiae dse1pr::URA3 5-FOA growth, OD615, 2 d; at 10 µM; stronger effect = higher value; strain carries analog-sensitive mutant Cbk1 kinase
# [15] = RAM signaling pathway blockade in yeast – S. cerevisiae, Pdr1DBD-CYC8 efflux-inhibited sensitized strain, primary screen (AID 1298;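 active = RAM network inhibition above 8.4% in each of two replicates, 3 SD over the compound average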;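 also: 0% = DMSO untreated cells without growth and 100% = 10 µM 1-NA-PP1 full growth; higher means more yeast growth rescued from 5-FOA killing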); conditions: S. cerevisiae cbk1-as DSE1-URA3 strain, 5-FOA growth OD615, 2 d; at 50 µM; stronger effect = higher value
# [16] = H69AR cells + 2 uM doxorubicin, measured here: viability with 2 uM doxorubicin, stronger effect = lower value
# [17] = H69AR cells, compound alone cytotoxicity
SMILES,viability [1] [%],Her2 level [2],viability [3],viability [4],viability [5],differential viability (reversal) ([6]; H69AR cells + 2 uM doxorubicin),"viability [6, 16] [%]","viability [6, 17] [%]",inhibition [7],inhibition [8],growth inhibition [9],growth inhibition [10],viability increase [11],viability [12],viability [13],inhibition [14],RAM network inhibition [15]
Cc1cccc(-n2ncc3c(N4CCC5(CC4)OCCO5)ncnc32)c1,106,92.5% (inactive),106% (inactive),76% (inactive),42.6% (active),-11.1% (inactive),53.8,42.6,-4.4% (inactive),-9.33% (inactive),-2.87% (inactive),-15.6% (inactive),-7.22% (inactive),78% (inactive),59.5% (inactive),1.75% (inactive),3.86% (inactive)
CCC(C)(NC(=O)c1ccc(=O)[nH]c1)C(=O)NC1CCCC1 (stereo not drawn),102,96.5% (inactive),102% (inactive),107% (inactive),94.1% (inactive),12.3% (inactive),81.8,94.1,-5.2% (inactive),-0.67% (inactive),-11.7% (inactive),-35% (inactive),0.76% (inactive),105% (inactive),97.9% (inactive),1.92% (inactive),2.77% (inactive)
O=C(COC(=O)C1CC2C=CC1C2)Nc1ccc2c(c1)OC(F)(F)O2 (stereo not drawn),119,89.5% (inactive),119% (inactive),84.2% (inactive),94.3% (inactive),-1.17% (inactive),95.5,94.3,-1.95% (inactive),-0.49% (inactive),-9.33% (inactive),3.8% (inactive),3.74% (inactive),89.2% (inactive),96.2% (inactive),1.08% (inactive),-2.17% (inactive)
Cn1c(=O)c2c(nc(SCCCC#N)n2Cc2c(F)cccc2Cl)n(C)c1=O,102,108% (inactive),102% (inactive),91.8% (inactive),77.3% (inactive),61.3% (active),15.9,77.3,-1.33% (inactive),1.17% (inactive),-13.5% (inactive),5.36% (inactive),-4.16% (inactive),89.2% (inactive),86.1% (inactive),3.15% (inactive),4.98% (inactive)
Cc1cccc(NC(=O)CS(=O)(=O)c2cn(C)c3ccccc23)c1,98,95.5% (inactive),98% (inactive),105% (inactive),90.6% (inactive),-1.36% (inactive),92,90.6,-3.47% (inactive),-0.98% (inactive),1.62% (inactive),-12% (inactive),-3.05% (inactive),97.1% (inactive),92.6% (inactive),1.98% (inactive),4.28% (inactive)
CCN1CCN(c2nc3c(c(=O)[nH]c(=O)n3C)n2CCSc2nc3ccccc3s2)CC1,95.5,95% (inactive),95.5% (inactive),115% (inactive),88.6% (inactive),-8.44% (inactive),97.1,88.6,-1.73% (inactive),4% (inactive),1.81% (inactive),-6% (inactive),-1.2% (inactive),96.9% (inactive),91.4% (inactive),0.9% (inactive),-0.84% (inactive)
CCOC(=O)C1=C(C)N(C)C(=O)NC1c1cccc(O)c1 (stereo not drawn),102,85% (inactive),102% (inactive),90.1% (inactive),86.9% (inactive),-13.7% (inactive),101,86.9,-0.9% (inactive),-6.5% (inactive),-6.63% (inactive),4.03% (inactive),-0.55% (inactive),99.2% (inactive),95.9% (inactive),-0.435% (inactive),-0.57% (inactive)
Cc1ccccc1-n1c(Cn2c(=O)sc3ccccc32)nnc1SCC(=O)N1CCCC1,109,90.5% (inactive),109% (inactive),98% (inactive),93.7% (inactive),12.6% (inactive),81.1,93.7,-4% (inactive),6.89% (inactive),-2.21% (inactive),6.39% (inactive),-0.45% (inactive),98.6% (inactive),104% (inactive),-0.765% (inactive),8.27% (inactive)
COC(=O)c1sc(NC(=O)COc2ccccc2OC)nc1C,99.5,90% (inactive),99.5% (inactive),99.8% (inactive),95.1% (inactive),11.6% (inactive),83.5,95.1,-6.22% (inactive),-4% (inactive),-1.71% (inactive),-0.995% (inactive),-1.51% (inactive),102% (inactive),101% (inactive),1.06% (inactive),9% (inactive)
Cc1cc(C)cc(NC(=O)CSc2nnc(Cc3cccn3C)n2-c2ccc(F)cc2)c1,87,84% (inactive),87% (inactive),63.1% (inactive),86.6% (inactive),14% (inactive),72.6,86.6,-1.2% (inactive),-11.5% (inactive),3.92% (inactive),14.7% (inactive),-4.83% (inactive),74.6% (inactive),71.6% (inactive),3.69% (inactive),7.38% (inactive)
Cc1cc(=O)oc2c1c(C)nn2-c1ccc(C(=O)OC(C)C)cc1,83.5,83.5% (inactive),83.5% (inactive),99% (inactive),96.9% (inactive),2.41% (inactive),94.5,96.9,-0.13% (inactive),1.15% (inactive),-4.51% (inactive),3.34% (inactive),-3.1% (inactive),97.3% (inactive),87.4% (inactive),0.78% (inactive),1.04% (inactive)
CCCn1c(NCc2cc(C)ccc2O)nc2ccccc21,94.5,106% (inactive),94.5% (inactive),69.4% (inactive),77.9% (inactive),1.94% (inactive),76,77.9,-1.73% (inactive),9.68% (inactive),-4.45% (inactive),-8.17% (inactive),-4.6% (inactive),53.6% (inactive),60.1% (inactive),-0.08% (inactive),0.33% (inactive)
CCOC(=O)N1CCC(NC(=O)C2CCN(S(=O)(=O)c3cccc4cccnc34)CC2)CC1,90.5,97.5% (inactive),90.5% (inactive),97.6% (inactive),94.8% (inactive),-6.25% (inactive),101,94.8,-3.07% (inactive),-3.33% (inactive),-5.04% (inactive),3.31% (inactive),0.29% (inactive),91.4% (inactive),92.9% (inactive),1.02% (inactive),1.81% (inactive)
Cc1cccc(N2CCN(C(=O)Cn3nc(Cc4ccncc4)c4ccccc4c3=O)CC2)c1C,83,82% (inactive),83% (inactive),83.9% (inactive),75.9% (inactive),-7.61% (inactive),83.5,75.9,-5.6% (inactive),1.5% (inactive),1.35% (inactive),6.96% (inactive),1.06% (inactive),70.7% (inactive),76% (inactive),0.445% (inactive),3.21% (inactive)
COc1ccc(OC)c(C(C)NC=O)c1 (stereo not drawn),89,90.5% (inactive),89% (inactive),102% (inactive),99.5% (inactive),0.26% (inactive),99.2,99.5,-6.89% (inactive),-2.3% (inactive),-9.25% (inactive),-7.95% (inactive),-0.64% (inactive),95.2% (inactive),105% (inactive),1.43% (inactive),-0.21% (inactive)
O=C(NCCOC(=O)C1COc2ccccc2O1)C1COc2ccccc2O1 (stereo not drawn),92.5,95% (inactive),92.5% (inactive),88.5% (inactive),103% (inactive),10.3% (inactive),92.6,103,-6.76% (inactive),-2.79% (inactive),-7.82% (inactive),-1.52% (inactive),0.34% (inactive),102% (inactive),100% (inactive),0.095% (inactive),0.89% (inactive)
Cc1ccc(-c2noc(CN3CCN(c4ccccc4F)CC3)n2)cc1,89.5,95.5% (inactive),89.5% (inactive),121% (inactive),92.5% (inactive),-3.02% (inactive),95.5,92.5,1.87% (inactive),-1.5% (inactive),1.99% (inactive),-1.21% (inactive),-2.06% (inactive),93.3% (inactive),92.4% (inactive),-0.38% (inactive),3.79% (inactive)
Cc1onc(-c2ccccc2Cl)c1C(=O)N1CCc2ccccc21,87.5,78.5% (inactive),87.5% (inactive),80.9% (inactive),79% (inactive),-9.1% (inactive),88.1,79,-1.82% (inactive),-5.5% (inactive),-1.1% (inactive),-8.1% (inactive),-3.41% (inactive),82.8% (inactive),87.1% (inactive),2.23% (inactive),7.99% (inactive)
COc1cccc(-c2nnc(NC(=O)c3ccccc3Br)o2)c1,87,85.5% (inactive),87% (inactive),71.6% (inactive),67% (inactive),-22.2% (inactive),89.2,67,-5.87% (inactive),1.33% (inactive),-13.4% (inactive),13.6% (inactive),-5.12% (inactive),71.7% (inactive),73.2% (inactive),1.46% (inactive),-2.32% (inactive)
